Each structure is given as a SMILES string. Results filed as inconclusive are left out. Where a call stands in place of a potency, no number is given. The source made the active and inactive calls. Unless noted, calls come from the whole dose curve.
Note: nearly all actives have a fitted effect of over 70% in size.

Sequence of Nucleoprotein (Lymphocytic choriomeningitis virus (strain Armstrong)) (P09992 whole entry, looked up): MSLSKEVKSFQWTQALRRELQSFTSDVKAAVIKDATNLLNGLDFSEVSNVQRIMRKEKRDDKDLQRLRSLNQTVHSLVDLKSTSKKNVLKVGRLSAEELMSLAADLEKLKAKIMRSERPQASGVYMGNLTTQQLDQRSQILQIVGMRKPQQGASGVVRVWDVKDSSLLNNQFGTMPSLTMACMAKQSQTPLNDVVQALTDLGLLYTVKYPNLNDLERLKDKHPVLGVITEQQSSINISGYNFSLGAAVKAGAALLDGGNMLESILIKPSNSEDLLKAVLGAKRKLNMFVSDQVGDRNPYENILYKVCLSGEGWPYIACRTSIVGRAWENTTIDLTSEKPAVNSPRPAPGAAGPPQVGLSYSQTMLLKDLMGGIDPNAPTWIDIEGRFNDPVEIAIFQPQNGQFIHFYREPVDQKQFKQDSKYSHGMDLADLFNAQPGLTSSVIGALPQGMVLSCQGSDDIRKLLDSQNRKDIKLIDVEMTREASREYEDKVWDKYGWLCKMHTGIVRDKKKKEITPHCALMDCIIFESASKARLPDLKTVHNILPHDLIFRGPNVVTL

The first experiment concerns the target Nucleoprotein (Lymphocytic choriomeningitis virus (strain Armstrong)) (UniProt P09992). The experiment in a line: qHTS for Inhibitors of the Functional Ribonucleoprotein Complex (vRNP) of Lymphocytic Choriomeningitis Arenaviruses (LCMV): LCMV Primary Screen - GLuc reporter signal (AID 1347086). Particulars: LCMV minigenome vRNP cell assay, Gaussia luciferase reporter; series mostly up to 57.5 µM. (In qHTS, concentration-response curves come from the screen itself.)
As to `C[C@@H]1OC(O[C@H]2[C@H](Oc3cc(O)c4c(=O)c(O)c(-c5ccc(O)cc5)oc4c3)O[C@H](CO)[C@@H](O)[C@@H]2O)[C@H](O)[C@H](O)[C@H]1O` (some centres undefined), the Potency entry was “inactive”. The same measure, in the same setting: as for `COc1ccc2[nH]c3c(c2c1)CCNC3C` (centres undefined), the entry is “inactive”; as for `NCC1CCC(C(=O)O)CC1` (centres undefined), “inactive”; as for `CCCC/C=C/CCCCO`, “inactive”.

For `C[N+]1([O-])CCC[C@@H]1c1cccnc1` (some centres undefined), the Potency entry was “inactive”. Same read-out and setting: with `COc1cc2oc3ccccc3c(=O)c2cc1OC` the entry was “inactive”; with `CC1=C2C(=O)OC(c3ccoc3)C2(C)CCC1` (centres undefined), “inactive”; with `O=C(O)C(O)Cc1ccc(O)c(O)c1` (centres undefined), “inactive”. The same measure, in the same setting: with `CC(/C=C/C=C(\C)C(=O)O[C@@H]1O[C@H](CO[C@@H]2O[C@H](CO)[C@@H](O)[C@H](O)[C@H]2O)[C@@H](O)[C@H](O)[C@H]1O)=C\C=C\C=C(C)\C=C\C=C(/C)C(=O)O[C@@H]1O[C@H](CO[C@@H]2O[C@H](CO)[C@@H](O)[C@H](O)[C@H]2O)[C@@H](O)[C@H](O)[C@H]1O` the entry was “inactive”; with `c1cncc([C@@H]2CCCCN2)c1`, “inactive”. For `O=c1cc(-c2ccccc2)oc2cc(O)c(O)c(O)c12`, the Potency entry is “inactive”. Same read-out and setting: as for `NCCc1ccccc1`, the entry is “inactive”. Regarding `O=C(Nc1c(Cl)cncc1Cl)c1ccc(OC(F)F)c(OCC2CC2)c1`, the Potency result was “inactive”. The same measure, in the same setting: as for `O=c1cc(-c2ccc(O)c(O)c2)oc2cc(O[C@@H]3O[C@H](CO)[C@@H](O)[C@H](O)[C@H]3O)cc(O)c12`, the entry is “inactive”; as for `CN1C2CCC1CC(OC(=O)C(CO)c1ccccc1)C2` (centres undefined), “inactive”. Still for that read-out and setting: with `CC1=C(/C=C/C(C)=C/C=C/C(C)=C/C=C/C=C(C)/C=C/C=C(C)/C=C/C2=C(C)C[C@@H](O)CC2(C)C)C(C)(C)C[C@H](O)C1` the entry was “inactive”; with `C[C@@H](O)[C@H]1C(=O)N2C(C(=O)OCOC(=O)C(C)(C)C)=C(SC3CN(C4=NCCS4)C3)[C@H](C)[C@H]12`, “inactive”; with `CC(=O)NCCc1c[nH]c2ccc(O)cc12`, “inactive”. Still for that read-out and setting: with `CC(CC=O)CCCC(C)(C)O` (centres undefined) the entry was “inactive”. Consider `O=C(O)Cc1c[nH]c2ccc(O)cc12`, for which the Potency entry was “inactive”. Still for that read-out and setting: as for `CC1=C(O)C(=O)[C@@H]2O[C@@H]2C1=O`, the entry is “inactive”.

On to `O=c1cc(-c2ccc(O)c(O)c2)oc2ccccc12`, for which the Potency entry was “inactive”. Same read-out and setting: as for `CNCC/C=C/c1cccnc1`, the entry is “inactive”. Regarding `O=c1c(O)c(-c2ccc(O)c(O)c2)oc2cc(O)ccc12`, the Potency result is “inactive”. For the compound `COc1ccc(CCN)cc1`, the Potency result was “inactive”.

In the case of `CC(C)=CCc1c(O)cc(O)c2c1OC(c1ccc(O)cc1)CC2=O` (centres undefined), the Potency entry is “inactive”. Same read-out and setting: with `O=C(O)Cc1c[nH]c2ccccc12` the entry was “inactive”; with `CC(=O)OCC1=C(C(=O)[O-])N2C(=O)[C@@H](NC(=O)CCC[C@@H](N)C(=O)[O-])[C@H]2SC1.[Zn+2]`, “inactive”. On the same count and under the same terms, as for `CNCC(N)C(=O)O` (centres undefined), the entry is “inactive”. Turning to `C[Se]CC[C@H](N)C(=O)O`, the Potency entry was “inactive”. `C[C@H]1CC[C@@H]2N(C1)C[C@H]1[C@@H]3C[C@H]4[C@@H](CC(=O)[C@H]5C[C@@H](O)CC[C@@]54C)[C@@H]3CC[C@H]1[C@]2(C)O`: the Potency entry is “inactive”. Turning to `O=c1cc(-c2ccc(O)cc2)oc2c([C@@H]3O[C@H](CO)[C@@H](O)[C@H](O)[C@H]3O)c(O)c([C@@H]3O[C@H](CO)[C@@H](O)[C@H](O)[C@H]3O)c(O)c12`, the Potency entry is “inactive”. Still for that read-out and setting: as for `CN(C)Cc1c[nH]c2ccccc12`, the entry is “inactive”. Still for that read-out and setting: as for `CN1CCCCC1c1cccnc1` (centres undefined), the entry is “inactive”; as for `CCN1C[C@]2(COC(=O)c3ccccc3N3C(=O)CC(C)C3=O)CC[C@H](OC)[C@@]34C5C[C@@H]6[C@@H](OC)C[C@@](O)(C5[C@H]6OC)[C@](O)([C@@H](OC)C23)[C@@H]14` (some centres undefined), “inactive”; as for `Cn1cccc1-c1cccnc1`, “inactive”. Regarding `Cc1cc(O)c2c(c1)O[C@@]1(C)CC[C@H]3C(C)(C)CCCC34CO[C@@H]2[C@H]41` (some centres undefined), the Potency result is “inactive”.

On to `CN(CCCC(=O)c1cccnc1)N=O`, for which the Potency entry is “inactive”.

For `c1cncc(C2CCCN2)c1` (centres undefined), the Potency entry was “inactive”. `COc1cc2c(c(OC)c1OC)-c1c(cc3c(c1OC)OCO3)C[C@H](C)[C@@](C)(O)C2`: the Potency entry was “inactive”.

For a further experiment, the system named is Zika virus NS2B-NS3 protease. Put plainly: Primary screen GU AMC qHTS for Zika virus inhibitors (AID 1347154; active = well fitted inhibition curve with a large enough effect). Particulars: Zika NS2B-NS3 unlinked protease, AMC fluorogenic substrate; series mostly up to 54.1 µM. The procedure, abridged: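 Unlinked Zika NS2B hydrophilic domain–NS3 protease complex at 25 nM in 10 mM Tris-HCl pH 8.0, 0.01% Tween 20, with an AMC peptide substrate. Fluorescence change (340/450 nm) over 15 min at room temperature, normalized to controls, fitted to 4-parameter Hill.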
Regarding `COc1ccc2[nH]c3c(c2c1)CCNC3C` (centres undefined), the Potency entry is “inactive”. On the same count and under the same terms, with `C[N+]1([O-])CCC[C@@H]1c1cccnc1` (some centres undefined) the entry was “inactive”; with `c1cncc([C@@H]2CCCCN2)c1`, “inactive”. For `CC1=C(O)C(=O)[C@@H]2O[C@@H]2C1=O`, the Potency result is “inactive”.

`CNCC/C=C/c1cccnc1`: the Potency result is “inactive”. Same read-out and setting: as for `COc1ccc(CCN)cc1`, the entry is “inactive”; as for `CNCC(N)C(=O)O` (centres undefined), “inactive”. On the same count and under the same terms, as for `C[C@H]1CC[C@@H]2N(C1)C[C@H]1[C@@H]3C[C@H]4[C@@H](CC(=O)[C@H]5C[C@@H](O)CC[C@@]54C)[C@@H]3CC[C@H]1[C@]2(C)O`, the entry is “inactive”. In the case of `CN(C)Cc1c[nH]c2ccccc12`, the Potency entry was “inactive”.

Take `CN1CCCCC1c1cccnc1` (centres undefined): the Potency result was “inactive”. Same read-out and setting: with `CCN1C[C@]2(COC(=O)c3ccccc3N3C(=O)CC(C)C3=O)CC[C@H](OC)[C@@]34C5C[C@@H]6[C@@H](OC)C[C@@](O)(C5[C@H]6OC)[C@](O)([C@@H](OC)C23)[C@@H]14` (some centres undefined) the entry was “inactive”.

For `Cn1cccc1-c1cccnc1`, the Potency result was “inactive”. Still for that read-out and setting: with `CN(CCCC(=O)c1cccnc1)N=O` the entry was “inactive”. In the case of `c1cncc(C2CCCN2)c1` (centres undefined), the Potency result was “inactive”.

The values above are taken from PubChem BioAssay (NCATS).
